Assay outcomes as filed in PubChem BioAssay.
Rv3671c protease = Rv3671c (M. tuberculosis) protease inhibition. inhibition, % at 5.96 µM. 320,000 compounds, 0.048% hits; in the data active = inhibition above about 38%;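 also: extracellular domain of Rv3671c used as enzyme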
Target sequence (P9WHR9 whole entry, looked up, the tested form may be a part): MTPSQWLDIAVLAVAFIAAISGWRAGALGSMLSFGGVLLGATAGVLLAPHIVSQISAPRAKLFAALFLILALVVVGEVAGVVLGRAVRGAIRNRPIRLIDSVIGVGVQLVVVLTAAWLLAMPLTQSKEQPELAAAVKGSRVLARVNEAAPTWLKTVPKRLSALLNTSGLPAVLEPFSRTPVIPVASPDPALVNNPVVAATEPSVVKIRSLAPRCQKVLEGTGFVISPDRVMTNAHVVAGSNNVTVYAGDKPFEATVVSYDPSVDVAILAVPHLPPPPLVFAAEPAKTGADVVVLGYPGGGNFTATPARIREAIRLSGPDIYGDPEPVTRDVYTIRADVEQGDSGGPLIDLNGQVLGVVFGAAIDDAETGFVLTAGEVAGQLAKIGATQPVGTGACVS
FadD28 FP inh = blocks FadD28 binding to the bisubstrate probe | fluorescence polarization | inhibition, % at 12.5 µM | 360,000 compounds, 0.22% hits | AID 588549; in the data active = inhibition above about 8.5%, passing the limit was not always enough; inconclusive = no clear call, values can overlap the other calls
PrP 5UTR inh = inhibition of PrP 5' UTR reporter expression; cell-based PrP 5' UTR mRNA reporter, plate reader; inhibition, % (no concentration beside the values); 340,000 compounds, 0.35% hits; AID 488862; in the data active = inhibition above about 52%
BH1578 lux ind = quorum light induction in luxS cqsA deficient V. cholerae. V. cholerae BH1578 lux reporter, luminescence, 6 h. activation, % at 18.7 µM. 350,000 compounds, 0.16% hits; in the data active = activation mostly above about 9.7%, no sharp cut-off; inconclusive = no clear call, values can overlap the other calls; inactive = mostly below about 3.7%
Mtb bLac sens = beta-lactam sensitization of Mtb H37Rv. M. tuberculosis H37Rv growth with meropenem, percent inhibition. inhibition, % at 25 µM. 330,000 compounds, 0.27% hits; call rule not given here;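 also: growth measured after seven days incubation then overnight dye step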
UGM FP inh = blocks M. tuberculosis UGM enzyme. purified UGM, fluorescence polarization probe displacement. inhibition, % at 10 µM. 320,000 compounds, 0.06% hits; in the data active = inhibition above about 10%, passing the limit was not always enough; inconclusive = no clear call, values can overlap the other calls
Each line names hits and unclear results; the compound was inactive in the other large screens. In the library only some 0.76% were active in any assay of this set; here they are far more common.

O=C(NCCc1ccccn1)c1ccc(NS(=O)(=O)c2ccc(F)cc2)cc1	none
O=C(NCc1ccco1)c1sc(=S)n2c1[nH]c(=O)c1ccccc12	FadD28 FP inh inconclusive
CC(Oc1ccc(-c2nccc(-c3ccccn3)n2)cc1)C(=O)NN (stereo not drawn)	none
Cc1noc(NS(=O)(=O)c2ccc(NC(=O)/C=C/c3ccc(C(C)C)cc3)cc2)c1C	FadD28 FP inh 25.9
O=C(O)c1ccc(N/N=C/c2ccc(-c3cccc(Cl)c3)o2)cc1	FadD28 FP inh 9.9
Cc1cc(C)c(C(=O)Nc2ccc3c(c2)OCCO3)c(C)c1	none (no result: Rv3671c protease, PrP 5UTR inh, Mtb bLac sens, UGM FP inh)
COc1cc(Cl)ccc1OC1(C)CCN(Cc2cccc(OC)c2OC)C1 (stereo not drawn)	none (no result: Rv3671c protease, PrP 5UTR inh, Mtb bLac sens, UGM FP inh)
O=C(NN1C(=O)/C(=C\c2ccc(O)c([N+](=O)[O-])c2)SC1=S)c1ccccc1Cl	FadD28 FP inh 15.0
CCCCCNC(=O)c1ccc2c(=O)[nH]c3c(C(=O)NCC4CCCO4)sc(=S)n3c2c1 (stereo not drawn)	FadD28 FP inh 17
COc1cc(=O)n(C)c2ccccc12	BH1578 lux ind 21
CNC(=O)c1sc(N2N=C3/C(=C/c4ccccc4)CCCC3C2c2ccccc2)nc1C (stereo not drawn)	BH1578 lux ind 12 (no result: PrP 5UTR inh)
O=C(CCCc1ccccc1)NC1CC1	none
COc1cccc(/C=N/NC(=O)c2ccc3nc[nH]c3c2)c1O	none
Cc1ccc(-n2c(C)cc(=O)cc2C)cc1[N+](=O)[O-]	BH1578 lux ind 25
CCOC(=O)c1ccc(NC(=O)C(=O)NCC2CCCO2)cc1 (stereo not drawn)	none
CCOc1ccc2cc(S(=O)(=O)N3CCOCC3)ccc2c1	BH1578 lux ind 74
COc1cc(/C=C2/C(=O)c3cccc([N+](=O)[O-])c3C2=O)c(Br)cc1O	FadD28 FP inh 10
Cc1cc2c(C(C)C)c(O)c(O)c(C=O)c2c(O)c1-c1c(C)cc2c(C(C)C)c(O)c(O)c(C=O)c2c1O	FadD28 FP inh 51.0 (no result: Rv3671c protease, PrP 5UTR inh, Mtb bLac sens, UGM FP inh)
N#Cc1ccccc1-c1ccccc1C(=O)N1CCCCC1	none
NNc1ccc(Cl)nn1	none
O=C(O)c1ccc(N/N=C/c2cn(Cc3ccc(F)cc3)c3ccccc23)cc1	FadD28 FP inh 18.1
CC(C)N1C(=O)CCC1C(=O)O (stereo not drawn)	none
O=C(O)CCC(=O)Nc1ccc(C(=O)OCC(=O)c2ccc(Cl)cc2)cc1	FadD28 FP inh 15.0
Cn1cc(C(=O)OCC(=O)NC2CCCCC2)c2ccccc21	none
CC(C)OC(=O)c1cc(C(=O)c2cc(Cl)ccc2O)coc1=N	none
COc1ccc(-c2csc(/C(C#N)=C\c3ccc(O)c([N+](=O)[O-])c3)n2)cc1OC	FadD28 FP inh 9.5
Cc1cccc(NC(=O)Cn2c(=O)oc3ccccc32)c1	FadD28 FP inh 35
N=C1CCC(=N)c2c1c(O)c1ccccc1c2O	FadD28 FP inh 14.0
O=[N+]([O-])c1ccc(-c2csc(NN=C3CCCC3)n2)cc1	none
COc1cc(-c2noc(C)c2/C=C/c2ccc(C(=O)O)cc2)cc(OC)c1OC	none
O=C(NCc1ccccc1)c1ccc2c(=O)[nH]c3c(C(=O)NCC4CCCO4)sc(=S)n3c2c1 (stereo not drawn)	FadD28 FP inh 23
O=C(Cn1c(=O)oc2ccccc21)Nc1cccc(Cl)c1	FadD28 FP inh 11
CC1(C)CC(=O)C/C(=N\NC(=O)CCc2ccc(S(=O)(=O)N3CCOCC3)cc2)C1	none
CC(=O)N1CCCc2ccccc21	none
O=C1C2C3C=CC(C3)C2C(=O)N1CCN1CCN(S(=O)(=O)c2ccc3ccccc3c2)CC1 (stereo not drawn)	UGM FP inh 10.0
Cc1ccc2cc(COC(=O)c3ccco3)c(=O)[nH]c2c1	BH1578 lux ind 17
Cc1ccc(S(=O)(=O)/N=C2/NC(=O)/C(=C\c3ccco3)S2)cc1	FadD28 FP inh 12
CN[C@@H]1[C@H](O)[C@H](NC)[C@H]2O[C@@]3(O)C(=O)C[C@@H](C)O[C@H]3O[C@@H]2[C@H]1O	BH1578 lux ind 71.8, Mtb bLac sens inconclusive
O=C(Cc1cccs1)Nc1cc(SCCO)cc([N+](=O)[O-])c1	UGM FP inh 11
Cc1ccccc1OCCC(=O)N1CCN(S(=O)(=O)c2ccc(F)cc2)CC1	none
CCCn1c(O)c(N=N)c2ccccc21	BH1578 lux ind active
COc1ccc(N=C2NC(=O)/C(=C/c3ccc(O)c(OC)c3)S2)cc1	FadD28 FP inh 11.9
O=C(NCC1CCS(=O)(=O)C1)Oc1ccccc1 (stereo not drawn)	none
Cc1c(C(=O)O)cccc1-c1ccc(/C=N/Nc2ccc(Br)cc2)o1	FadD28 FP inh 17
C/C(=N\NC(=O)c1c([N+](=O)[O-])c(C)nn1C)c1ccc(NC(=O)C2CCCC2)cc1	PrP 5UTR inh 66.6
CCc1ccc(/C=C/C(=O)C2C(=O)c3ccccc3C2=O)cc1	FadD28 FP inh 13.4
O=[N+]([O-])c1ccccc1S(=O)(=O)N1CCSCC1	none
Cc1cccc(NC(=S)NNC(=O)c2csc3c2CCC(C)C3)c1 (stereo not drawn)	FadD28 FP inh 14.4 (no result: UGM FP inh)
COCCNc1nnc(SC(C)C(=O)Nc2ccc(-c3nc4ccc(C)cc4s3)cc2)s1 (stereo not drawn)	none
COc1cccc(/C=N/Nc2ccc(S(=O)(=O)O)cc2)c1O	none
C/C(=N/NC(=O)c1cc2ccccc2cc1O)C1C(=O)c2ccccc2C1=O	FadD28 FP inh 37
CC(C)(O)/C=C/C(=O)[C@](C)(O)C1[C@H](O)C[C@@]2(C)C3CC=C4C(C=C(O[C@@H]5O[C@H](CO)[C@@H](O)[C@H](O)[C@H]5O)C(=O)C4(C)C)[C@]3(C)C(=O)C[C@]12C (stereo partly drawn)	none
CC(=O)C[C@H](O)CC(=O)[C@H]1OC(=O)[C@@H](C)CCCCc2ccccc21	none
O=C(O)c1cccc(-c2ccc(/C=N/Nc3ccc([N+](=O)[O-])cc3)o2)c1	FadD28 FP inh 23
Cc1cc(/C=C\c2ccc3cc(N(C)C)ccc3[n+]2C)c(C)n1-c1ccccc1	PrP 5UTR inh 73.5
CCN(CC)c1ccc(C2Nc3cccc4cccc(c34)N2)cc1	none
Cc1noc(NS(=O)(=O)c2ccc(N/C=C\C(=O)c3cccc4ccccc34)cc2)c1C	FadD28 FP inh 23.7
O=C(NC1CCCC1)c1sc(=S)n2c1[nH]c(=O)c1ccccc12	FadD28 FP inh 29
COc1ccccc1-c1nnn(CC#N)n1	BH1578 lux ind 20.0
COC(=O)CCc1c(C)[nH]c(=S)[nH]c1=O	none
COc1cccc(SCc2noc(C(=O)NCC3CC3)c2C(=O)NCC2CC2)c1	none
Cc1cc(C)n2nc(SCCOc3ccccc3F)nc2n1	none
CCN(CC)C(=O)CSc1nnc(-c2ccco2)o1	none (no result: BH1578 lux ind)
CC(C)(C)S(=O)(=O)N1C[C@H]2CC/C=C\C/C(c3ccccc3)=C\2[C@@H]1CCO	none (no result: Rv3671c protease, Mtb bLac sens, UGM FP inh)
COc1ccc(OC(C)C(=O)NC2CCCCCC2)cc1 (stereo not drawn)	none
Cc1nnc(NCCN2CCOCC2)[nH]c1=O	none
CCN(CC)C(=O)C1=C(C)N(CCCN2CCCC2=O)C(=O)C(CC(=O)NCc2cccs2)C1 (stereo not drawn)	none (no result: Rv3671c protease, PrP 5UTR inh, Mtb bLac sens, UGM FP inh)
